Test results reported in PubChem BioAssay.
Active and inactive are the calls of the source.

What was measured:
[1] = tested on: Plasmodium falciparum Sir2 (PF13_0152, Sir2A); assay: pfSir2 binders on small-molecule microarrays, primary screen, biochemical, small-molecule microarray, 635 nm fluorescence (AID 1098); details: small-molecule microarray binding, fluorescence 635 nm; higher = more signal;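 further: score merges spot fluorescence intensity with its signal-to-noise ratio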
[2] = small-molecule microarray binders of probe aDKK1, primary screen, biochemical, biotinylated probe, 635/667 nm fluorescence (AID 1099); details: higher = more signal;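 further: score merges 667nm spot fluorescence with signal to noise across triplicate slides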
[3] = small-molecule microarray binders of probe aCHRDL2, primary screen, biochemical, biotinylated probe, 635/667 nm fluorescence (AID 1100); details: higher = more signal
[4] = splicing luciferase reporter signal modulators, primary screen, spliceosome inhibition project, cell-based, HEK293, splice +/- reporter (AID 1101); details: luminescence, 24 h, higher = more signal, called active from +8 up or from −8 down;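 further: HEK293 cells carrying a splicing-competent luciferase reporter gene; test concentration not given here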
[5] = molecular target: Fibroblast growth factor 10 (Homo sapiens) (UniProt O15520); assay: FGF10 binders on small-molecule microarrays, primary screen, biochemical, small-molecule microarray, 635 nm fluorescence (AID 1102); details: FGF10 binding, fluorescence 635 nm, higher = more signal
[6] = tested on: glycogen synthase kinase-3 (GSK3A per assay name; protocol says GSK3B); assay: GSK3 binders on small-molecule microarrays, primary screen, biochemical, small-molecule microarray, 635 nm fluorescence, GSK3A (AID 1103); details: small-molecule microarray binding, fluorescence 635 nm; higher = more signal; further: the record names both GSK3A and GSK3B
[7] = molecular target: Epidermal growth factor receptor (Homo sapiens) (UniProt P00533); assay: EGFR binders on small-molecule microarrays, primary screen, biochemical, small-molecule microarray, 635 nm fluorescence (AID 1104); details: EGFR binding, higher = more signal;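 further: score merges 667 nm emission intensity with spot signal to noise over triplicate slides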
[8] = molecular target: Follistatin-related protein 3 (Homo sapiens) (UniProt O95633); assay: FSTL3 binders on small-molecule microarrays, primary screen, biochemical, small-molecule microarray, 635 nm fluorescence (AID 1105); details: FSTL3 binding, higher = more signal;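 further: score merges emission near 667 nm and signal to noise per printed spot across three slides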
[9] = molecular target: Dickkopf-related protein 1 (Homo sapiens) (UniProt O94907); assay: DKK1 binders on small-molecule microarrays, primary screen, biochemical, small-molecule microarray, 635 nm fluorescence scan (AID 1106); details: DKK1 binding, higher = more signal;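 further: score merges emission near 667 nm with signal to noise over three replicate slides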
[10] = tested on: Inhibin beta A chain (activin A); assay: INHBA (activin A) binders on microarrays, primary screen, biochemical, small-molecule microarray, 635 nm fluorescence scan (AID 1107); details: small-molecule microarray binding, higher = more signal;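 further: mouse activin A protein probed at 4.33 µg/mL on printed slides; score merges bound-protein fluorescence near 667 nm with spot signal-to-noise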
[11] = tested on: Human papillomavirus type 1a protein E7 (residues 44-93); assay: HPV1a E7 fragment binders on microarrays, primary screen, biochemical, small-molecule microarray, residues 44-93, 635 nm fluorescence (AID 1108); details: small-molecule microarray binding, fluorescence 635 nm; higher = more signal;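 further: E7 fragment applied at 1 µg/mL in TBST for 1 h at 4 C; score combines spot fluorescence with its signal to noise ratio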
[12] = modulators of HCV replicon luciferase signal, primary screen, HCV replication inhibitor project, Huh7 cells, luciferase reporter (AID 1109); details: 48 h, higher = more signal;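 further: huh7 hepatoma cells harbouring a luciferase neomycin HCV replicon reporter; luciferase luminescence as measure of HCV replicon replication; test concentration not given here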
[13] = molecular target: Left-right determination factor 2 (Homo sapiens) (UniProt O00292); assay: LEFTY2 binders on small-molecule microarrays, primary screen, biochemical, small-molecule microarray, 635 nm fluorescence scan (AID 1110); details: LEFTY2 binding, higher = more signal
[14] = molecular target: Calmodulin-1 (Homo sapiens) (UniProt P0DP23); assay: CALM1 binders on microarrays, EGTA buffer, profiling panel, biochemical, small-molecule microarray, Cy5-labelled CALM1 (AID 1111); details: Cy5-CALM1 binding fluorescence, higher = more signal;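 further: labelled calmodulin applied in Tris saline Tween buffer holding calcium plus EGTA and DTT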
[15] = molecular target: Calmodulin-1 (Homo sapiens) (UniProt P0DP23); assay: calcium-bound CALM1 binders on microarrays, profiling panel, artefact control for SMM control-protein annotation, biochemical, small-molecule microarray, Cy5-labelled CALM1, plus calcium (AID 1112); details: Cy5-CALM1 binding fluorescence, higher = more signal;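 further: score merges spot fluorescence with signal to noise from triplicate slides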
[16] = small-molecule microarray binders of probe aWnt5a, primary screen, biochemical, biotinylated probe, 635/667 nm fluorescence (AID 1113); details: higher = more signal;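 further: score merges 667 nm fluorescence intensity with signal-to-noise per printed feature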
[17] = small-molecule microarray binders of probe aShh, primary screen, biochemical, biotinylated probe, 635/667 nm fluorescence (AID 1114); details: higher = more signal;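 further: probe is biotin-labelled aShh protein from a stem cell growth factor screen; measures binding of labelled protein to compounds printed on the slide; score merges feature fluorescence at 667 nm with signal-to-noise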
[18] = small-molecule microarray binders of probe aNog, primary screen, biochemical, biotinylated probe, 635/667 nm fluorescence (AID 1115); details: higher = more signal;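 further: probe is biotinylated aNog protein used at 0.15 µg/mL for 1 h at 4 C; z-score combines 667 nm fluorescence of each spot with its signal to noise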
[19] = molecular target: Torsin-1A-interacting protein 1 (Homo sapiens) (UniProt Q5JTV8); assay: LAP1 binders from COS7 cell lysate, primary screen, small-molecule microarray, 635/667 nm fluorescence (AID 1116); details: COS7-hLAP1 lysate binding, 635 nm fluorescence, higher = more signal
[20] = molecular target: Alpha-bungarotoxin (Bungarus multicinctus) (UniProt P60615); assay: alpha-bungarotoxin binders on microarray, profiling panel, artefact control for SMM control protein annotation, biochemical, small-molecule microarray, Alexa647 label, 635/667 nm fluorescence (AID 1117); details: alpha-BTX-A647 binding fluorescence, higher = more signal
Sequence of Alpha-bungarotoxin (Bungarus multicinctus) (P60615 whole entry, looked up): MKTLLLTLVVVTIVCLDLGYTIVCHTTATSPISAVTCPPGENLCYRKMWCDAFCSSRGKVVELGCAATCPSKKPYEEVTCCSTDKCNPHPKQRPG

Sequence of Fibroblast growth factor 10 (Homo sapiens) (O15520 whole entry, looked up): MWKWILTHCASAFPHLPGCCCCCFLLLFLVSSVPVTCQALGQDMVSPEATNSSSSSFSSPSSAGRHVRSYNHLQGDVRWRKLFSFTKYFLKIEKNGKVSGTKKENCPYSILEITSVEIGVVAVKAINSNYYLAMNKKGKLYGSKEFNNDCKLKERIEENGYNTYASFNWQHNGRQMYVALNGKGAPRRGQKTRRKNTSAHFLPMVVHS
Sequence of Follistatin-related protein 3 (Homo sapiens) (O95633 whole entry, looked up): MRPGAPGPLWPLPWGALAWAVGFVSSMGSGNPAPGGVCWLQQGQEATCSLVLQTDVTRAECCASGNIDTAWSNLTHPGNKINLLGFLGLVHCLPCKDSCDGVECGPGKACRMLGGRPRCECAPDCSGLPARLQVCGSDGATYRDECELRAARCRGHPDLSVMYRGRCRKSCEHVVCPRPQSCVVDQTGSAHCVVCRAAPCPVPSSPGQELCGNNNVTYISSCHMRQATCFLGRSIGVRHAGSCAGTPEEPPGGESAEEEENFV
Sequence of Left-right determination factor 2 (Homo sapiens) (O00292 whole entry, looked up): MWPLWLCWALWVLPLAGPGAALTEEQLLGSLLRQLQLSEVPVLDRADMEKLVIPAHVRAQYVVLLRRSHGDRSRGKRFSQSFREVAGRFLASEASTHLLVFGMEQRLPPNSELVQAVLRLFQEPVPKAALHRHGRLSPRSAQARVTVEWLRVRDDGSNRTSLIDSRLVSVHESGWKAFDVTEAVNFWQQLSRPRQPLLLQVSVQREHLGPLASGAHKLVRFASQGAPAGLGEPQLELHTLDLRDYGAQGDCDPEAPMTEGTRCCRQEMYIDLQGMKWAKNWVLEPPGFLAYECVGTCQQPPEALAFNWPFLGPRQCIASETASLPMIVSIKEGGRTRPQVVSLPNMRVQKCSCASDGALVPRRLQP
Sequence of Dickkopf-related protein 1 (Homo sapiens) (O94907 whole entry, looked up): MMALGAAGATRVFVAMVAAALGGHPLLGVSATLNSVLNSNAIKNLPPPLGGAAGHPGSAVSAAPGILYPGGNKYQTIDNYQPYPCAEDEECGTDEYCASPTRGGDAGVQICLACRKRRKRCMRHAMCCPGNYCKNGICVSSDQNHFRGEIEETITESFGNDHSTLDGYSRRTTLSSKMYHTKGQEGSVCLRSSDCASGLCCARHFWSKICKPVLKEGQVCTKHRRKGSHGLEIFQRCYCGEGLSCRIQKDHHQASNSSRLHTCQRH
Sequence of Epidermal growth factor receptor (Homo sapiens) (P00533 whole entry, looked up): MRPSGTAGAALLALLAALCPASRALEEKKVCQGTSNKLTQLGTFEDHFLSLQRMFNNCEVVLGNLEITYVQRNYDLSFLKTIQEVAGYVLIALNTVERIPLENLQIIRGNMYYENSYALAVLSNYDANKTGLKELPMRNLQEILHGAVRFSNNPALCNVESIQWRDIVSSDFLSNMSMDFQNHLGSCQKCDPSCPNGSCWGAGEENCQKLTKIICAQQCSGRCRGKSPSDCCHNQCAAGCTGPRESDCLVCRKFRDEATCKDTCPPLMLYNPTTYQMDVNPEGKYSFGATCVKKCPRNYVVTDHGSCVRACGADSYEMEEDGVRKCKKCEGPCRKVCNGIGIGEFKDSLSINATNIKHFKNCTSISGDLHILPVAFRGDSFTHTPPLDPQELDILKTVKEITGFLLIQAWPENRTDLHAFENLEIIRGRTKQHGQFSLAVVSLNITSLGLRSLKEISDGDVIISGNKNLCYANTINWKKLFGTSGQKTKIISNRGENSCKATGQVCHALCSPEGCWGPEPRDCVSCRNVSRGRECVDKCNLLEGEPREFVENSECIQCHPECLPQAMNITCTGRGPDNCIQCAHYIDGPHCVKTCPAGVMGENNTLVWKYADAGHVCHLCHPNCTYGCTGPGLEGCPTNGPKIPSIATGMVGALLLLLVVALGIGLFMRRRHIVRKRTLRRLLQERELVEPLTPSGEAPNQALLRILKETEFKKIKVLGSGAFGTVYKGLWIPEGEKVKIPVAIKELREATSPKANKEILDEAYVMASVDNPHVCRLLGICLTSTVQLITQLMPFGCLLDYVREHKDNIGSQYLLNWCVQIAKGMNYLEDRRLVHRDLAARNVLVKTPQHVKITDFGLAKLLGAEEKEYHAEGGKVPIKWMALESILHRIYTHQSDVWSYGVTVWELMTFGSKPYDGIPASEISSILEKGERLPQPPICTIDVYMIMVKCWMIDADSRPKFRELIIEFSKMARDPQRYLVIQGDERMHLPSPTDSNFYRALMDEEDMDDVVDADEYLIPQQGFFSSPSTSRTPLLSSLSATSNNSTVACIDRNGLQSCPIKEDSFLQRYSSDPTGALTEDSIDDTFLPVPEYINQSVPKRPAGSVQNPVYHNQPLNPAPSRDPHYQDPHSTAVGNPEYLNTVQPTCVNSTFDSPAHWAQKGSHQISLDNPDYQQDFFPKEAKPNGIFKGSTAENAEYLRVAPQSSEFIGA
Sequence of Torsin-1A-interacting protein 1 (Homo sapiens) (Q5JTV8 whole entry, looked up): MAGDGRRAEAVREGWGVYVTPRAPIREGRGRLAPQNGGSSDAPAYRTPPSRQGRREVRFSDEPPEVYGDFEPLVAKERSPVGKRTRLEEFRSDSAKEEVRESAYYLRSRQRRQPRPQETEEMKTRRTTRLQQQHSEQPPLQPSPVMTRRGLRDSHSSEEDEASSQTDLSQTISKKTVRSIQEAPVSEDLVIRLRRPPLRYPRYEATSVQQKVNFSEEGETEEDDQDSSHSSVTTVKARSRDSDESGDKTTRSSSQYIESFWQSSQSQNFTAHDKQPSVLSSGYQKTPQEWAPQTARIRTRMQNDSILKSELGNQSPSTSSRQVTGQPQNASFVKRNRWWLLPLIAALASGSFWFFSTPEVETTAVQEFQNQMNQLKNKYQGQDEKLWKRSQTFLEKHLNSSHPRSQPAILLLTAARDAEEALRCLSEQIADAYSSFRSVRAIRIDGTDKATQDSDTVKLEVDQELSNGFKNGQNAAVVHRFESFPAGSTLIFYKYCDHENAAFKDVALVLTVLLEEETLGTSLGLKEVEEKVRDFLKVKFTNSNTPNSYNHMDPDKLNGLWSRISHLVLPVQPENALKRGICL

SMILES | composite z-score [1] | composite z-score [2] | composite z-score [3] | z-score [4] | composite z-score [5] | composite z-score [6] | composite z-score [7] | composite z-score [8] | composite z-score [9] | composite z-score [10] | composite z-score [11] | z-score [12] | composite z-score [13] | composite z-score [14] | composite z-score [15] | composite z-score [16] | composite z-score [17] | composite z-score [18] | composite z-score [19] | composite z-score [20]
CCOC(=O)C1=C[C@@H](C(C)(C)C)N(S(=O)(=O)c2ccc(C)cc2)[C@H]1c1ccc(F)cc1 | 0.592 | 0.75 | 0.4 | -0.711 (inactive) | 0.81 | 1.29 | 0.395 | 1.23 | 0.402 | 0.556 | 1.41 | -1.59 | 0.653 | 1.49 | 0.083 | 0.0668 | -0.1 | 0.509 | 0.992 | 1.15
O=C1c2ccccc2[C@](Cc2ccccc2I)(C(=O)NCCN2CCOCC2)[C@H](c2ccc(CO)cc2)N1Cc1ccccc1Cl | 1.42 | 0.964 | 0.732 | -0.0587 (inactive) | 1.15 | 1.28 | 0.629 | 1.25 | 0.419 | 0.605 | -0.612 | -2.64 | 0.945 | 1.51 | 0.0568 | 0.0215 | -0.0011 | -0.474 | 0.896 | 1.47
CC(C)C(=C=CC[C@@H](O)c1ccc(OCCO)cc1)C[C@@H](O)c1ccccn1 | 0.595 | -0.0166 | -0.495 | 0.106 (inactive) | 1.6 | 0.854 | 0.124 | 1.06 | 1.76 | 0.59 | 0.323 | -0.218 | 1.21 | -0.315 | -0.113 | -0.0721 | -0.0709 | -0.0926 | 1.08 | -0.0878
COC(=O)[C@@]1(Cc2ccccc2)N=C(c2ccc(OCCCO)cc2)O[C@H]1c1ccccc1 | 1.65 | 0.206 | 0.893 | 6.38 (inactive) | 0.0071 | 0.319 | -1.08 | -1.05 | -0.862 | 0.599 | 0.968 | -1.98 | -1.06 | 0.288 | -0.0316 | -0.0647 | 0.261 | 1.14 | 2.32 | 1.93
O=C1[C@@]23C=C(Br)[C@H](C[C@@H]2CCOC3)[C@@]12CO2 | 0.204 | -0.327 | -0.478 | 0.149 (inactive) | 0.254 | 0.329 | 0.442 | 0.473 | 0.485 | 0.684 | 0.364 | -2.17 | 0.459 | -0.206 | -0.657 | -0.0585 | 0.151 | -0.303 | 1.53 | 0.331
CC1CC/C=C\[C@H]2OC34C=CCN(Cc5ccccc5)C(=O)[C@H]3N(CCCO)C(=O)[C@@H]4C2C(=O)O1 (stereo not given in full) | 0.881 | -0.307 | 0.45 | -0.0477 (inactive) | -1.14 | -0.657 | -0.574 | -1.07 | -0.538 | -0.192 | -0.537 | -1.29 | -2.03 | -0.226 | 0.876 | -0.202 | -0.449 | 0.0522 | -0.0302 | -0.973
NC(=O)NCC#Cc1ccc2c(c1)[C@]1(C(=O)N2)[C@H](c2ccccc2OCCO)N2[C@H](c3ccccc3)[C@H](c3ccccc3)OC(=O)[C@H]2[C@@H]1C(=O)Nc1nc2ccccc2s1 | 0.134 | -0.0335 | 0.483 | 0.663 (inactive) | 0.271 | -0.175 | -0.209 | 0.429 | 0.0336 | 0.52 | 1.36 | -0.809 | 0.0464 | 0.873 | 0.745 | -0.0944 | -0.266 | 0.448 | 0.286 | 1.29
C=CCN1C(=O)[C@@]2(CC=C)N=C(c3ccc(OCCCO)cc3)O[C@H]2c2ccccc21 | 1.66 | 0.801 | 1.08 | -1.63 (inactive) | 1.45 | 1.32 | 0.734 | 1.41 | 1.14 | 1.2 | 1.41 | -2.48 | 0.984 | 3.11 | 0.0457 | 0.026 | -0.0886 | 0.808 | 1.62 | 0.951
[N-]=[N+]=Nc1ccccc1[C@H]1OC(c2ccc(OCCCO)cc2)=N[C@@]1(CCS(=O)(=O)c1ccccc1)C(=O)NCC(O)CO (stereo not given in full) | 1.47 | 0.766 | 0.95 | -0.662 (inactive) | 1.24 | 0.933 | -0.214 | 0.505 | -0.415 | 0.899 | 1.46 | -0.604 | -0.671 | 1.15 | 0.211 | 0.027 | 0.0611 | -0.62 | 1.93 | 1.21
CCOC(=O)C[C@H]1[C@H](OC(=O)c2ccc(C(=O)c3ccccc3)cc2)[C@@H](NC(=O)c2ccccc2)c2cc(OCCCO)ccc2N1C(=O)Cc1ccc(OC)cc1 | -0.0032 | 0.234 | 0.586 | 0.0989 (inactive) | 0.131 | 0.0916 | 0.285 | 0.0514 | -0.0269 | 0.811 | 0.525 | -0.283 | 0.366 | 0.0941 | -0.222 | -0.107 | -0.195 | -0.205 | 0.738 | 0.178
NCCCCCCNC(=O)[C@@H]1C[C@@H]2C(=O)NCC(=O)N2[C@@H]1c1ccc(O)cc1 | 1.45 | -0.0828 | -0.0743 | -0.481 (inactive) | 1.05 | 1.3 | 0.574 | 1.3 | 1.6 | 0.802 | 1.29 | 0.279 | 1.14 | 0.584 | -0.0301 | -0.142 | 0.0469 | -0.566 | 0.715 | 1.41
